The nature of test [1]: qHTS assay to identify aromatase inhibitors - cell viability counter screen (AID 743084).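 Also: cells stimulated with testosterone during compound exposure; nearly all actives have a fitted effect of over 55% in size.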 The settings on record: MCF-7 aro ERE viability, CellTiter-Fluor, 24 h; series mostly up to 70.3 µM.
The target of test [2] is Aryl hydrocarbon receptor (Homo sapiens) (UniProt P35869). Briefly: qHTS assay to identify small molecule that activate the aryl hydrocarbon receptor (AhR) signaling pathway (AID 743085).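 Also: HG2L7.5c1 human HepG2 liver cells with stably integrated DRE-driven firefly reporter; nearly all actives have a fitted effect of over 15% in size.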 To be noted: HepG2 AhR-luc (HG2L7.5c1), luciferase, 24 h; series mostly up to 70.3 µM. A digest of the protocol: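 HepG2 cells stably carrying a 20-DRE firefly luciferase reporter (HG2L7.5c1) treated with compound for 24 hr at 37C. Luciferase read by ONE-Glo luminescence, with CellTiter-Fluor viability read first.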

Test [3] can be described thus: qHTS assay to identify small molecule that activate the aryl hydrocarbon receptor (AhR) signaling pathway - cell viability counter screen (AID 743086). Also: nearly all actives have a fitted effect of over 45% in size. The settings on record: HepG2-AhR-luc viability, CellTiter-Fluor, 24 h; series mostly up to 70.3 µM. In a few lines:
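HepG2-AhR-luc (HG2L7.5c1) cells, 4000/well, were preincubated 5 h at 37C, exposed to compound in qHTS format for 24 hr at 37C, then given CellTiter-Fluor for 30 min; viability was read as fluorescence in the reporter wells.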
On the technique in general: In qHTS, concentration-response curves come from the screen itself.

The target of test [4] is Peroxisome proliferator-activated receptor gamma (Homo sapiens) (UniProt P37231). Briefly: qHTS assay to identify small molecule agonists of the peroxisome proliferator-activated receptor gamma (PPARg) signaling pathway (AID 743094; active = well fitted activation curve with a large enough effect in the signal ratio in the repeat runs, not every such curve was filed as active; the % refers to the signal ratio). The settings on record: HEK293H PPARg-UAS-bla, beta-lactamase FRET ratio, 17 h; series mostly up to 57 µM. A digest of the protocol: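 Cells from the PPARg UAS-bla HEK293H line are plated and incubated 5 h at 37C. Compounds in DMSO are pinned in and left 17 h at 37C. LiveBLAzer B/G substrate is then added for 1 h at room temperature before fluorescence is measured.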

For test [5] the target is unchanged. The experiment in a line: qHTS assay to identify small molecule antagonists of the peroxisome proliferator-activated receptor gamma (PPARg) signaling pathway (AID 743191; calls by dose curve; also: nearly all actives have a fitted effect of over 30% in size). The settings on record: HEK293H PPARg-UAS-bla, beta-lactamase ratio, antagonist, 17 h; series mostly up to 62.6 µM. In a few lines:
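GeneBLAzer PPARg UAS-bla HEK293H cells carrying a UAS-driven beta-lactamase reporter were plated at 3000 cells/well, preincubated 5 h at 37C, then given compound for 17 h at 37C; LiveBLAzer B/G FRET substrate was read after 1 h at room temperature.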

Test [6] in a line: qHTS assay to identify small molecule antagonists of the peroxisome proliferator-activated receptor gamma (PPARg) signaling pathway - cell viability counter screen (AID 743194). Also: nearly all actives have a fitted effect of over 55% in size. To be noted: PPARg-bla HEK293H viability, CellTiter-Glo luminescence, 17 h, co-treated with 50 nM rosiglitazone; series mostly up to 62.6 µM. A digest of the protocol: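 PPARg-UAS-bla HEK293H cells were plated, rested 5 h at 37 C, then treated with compounds plus rosiglitazone (50 nM final) for 17 h at 37 C; viability was then read by CellTiter-Glo luminescence after 30 min at room temperature.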

The nature of test [7]: qHTS assay for small molecule agonists of the antioxidant response element (ARE) signaling pathway (AID 743202; active = well fitted activation curve with a large enough effect in the signal ratio in the repeat runs, not every such curve was filed as active; the % refers to the signal ratio). To be noted: HepG2 ARE-bla reporter, beta-lactamase FRET, 16 h; series mostly up to 73.3 µM. In a few lines:
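Steps: seed ARE-bla HepG2 cells (2,000/well); incubate 5 h at 37 C; add compounds by pin tool; incubate 16 h at 37 C; add FRET substrate; read fluorescence after 2 h at RT.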

Test [8] can be described thus: qHTS assay for small molecule agonists of the antioxidant response element (ARE) signaling pathway - cell viability counter screen (AID 743203; calls by dose curve; also: nearly all actives have a fitted effect of over 55% in size). To be noted: ARE-bla HepG2 viability, CellTiter-Glo luminescence, 16 h; series mostly up to 73.3 µM. In a few lines:
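Cytotoxicity was tested in parallel with the ARE reporter screen. ARE-bla HepG2 cells were exposed to compounds for 16 hrs, and viability was taken from CellTiter-Glo luminescence.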

A short description of test [9]: qHTS assay for small molecule activators of the heat shock response signaling pathway - cell viability counter screen (AID 743209). Also: nearly all actives have a fitted effect of over 50% in size. The settings on record: HSE-bla HeLa viability, CellTiter-Glo luminescence, 5 h; series mostly up to 62.6 µM. In a few lines:
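Cytotoxicity counter screen run in parallel with the HSE beta-lactamase reporter, using the same wells. HeLa HSE-bla cells received compound for 5 h at 37 C; ATP-based CellTiter-Glo luminescence was measured after 30 min at room temperature.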

Test [10] is described as follows: qHTS assay for small molecule activators of the heat shock response signaling pathway (AID 743210; active = well fitted activation curve with a large enough effect in the signal ratio in the repeat runs, with a control signal flat, not every such curve was filed as active; the % refers to the signal ratio). To be noted: HeLa HSE-bla reporter, beta-lactamase ratio, 5 h; series mostly up to 62.6 µM. In a few lines: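 Activation of heat shock element-controlled beta-lactamase expression is measured in HeLa cells by LiveBLAzer FRET fluorescence, with compound exposure lasting 5 h at 37 C and substrate loading 2.5 h at room temperature.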

The nature of test [11]: qHTS assay to identify small molecule agonists of the peroxisome proliferator-activated receptor delta (PPARd) signaling pathway - cell viability counter screen (AID 743211). Also: nearly all actives have a fitted effect of over 55% in size. The settings on record: PPARd-bla HEK293H viability, CellTiter-Glo luminescence, 17 h; series mostly up to 62.6 µM. A digest of the protocol:
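PPARd-bla HEK293H cells (3000/well) were pre-incubated 5 h at 37 C, then exposed to compound for 17 h at 37 C. After 2 h with LiveBLAzer substrate, CellTiter-Glo was added to the same wells; luminescence read after 30 min at room temperature.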

For test [12], the target named is Peroxisome proliferator-activated receptor delta (Homo sapiens) (UniProt Q03181). The experiment in a line: qHTS assay to identify small molecule agonists of the peroxisome proliferator-activated receptor delta (PPARd) signaling pathway (AID 743212; calls by dose curve). The settings on record: HEK293H PPARd-UAS-bla, beta-lactamase FRET ratio, 17 h; series mostly up to 62.6 µM. In a few lines:
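Cells expressing a UAS-driven beta-lactamase reporter (PPARd-bla HEK293H) were given test compounds after a 5 h settle and kept at 37 C. Reporter activity was then measured as FRET fluorescence using LiveBLAzer B/G substrate.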

Test [13] can be described thus: qHTS assay to identify small molecule antagonists of the peroxisome proliferator-activated receptor delta (PPARd) signaling pathway - cell viability counter screen (AID 743213). Also: nearly all actives have a fitted effect of over 50% in size. The settings on record: PPARd-bla HEK293H viability, CellTiter-Glo luminescence, 17 h; series mostly up to 62 µM. In a few lines: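 Cytotoxicity counter screen: CellTiter-Glo luminescence read 30 min after addition, in the same wells as the reporter assay. There, PPARd UAS-bla HEK293H cells (3000/well) were treated 17 h at 37 C with compound and 300 nM L165041.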

In test [14] the target is Peroxisome proliferator-activated receptor delta (Homo sapiens) (UniProt Q03181). The experiment in a line: qHTS assay to identify small molecule antagonists of the peroxisome proliferator-activated receptor delta (PPARd) signaling pathway (AID 743215; active = well fitted inhibition curve with a large enough effect in the signal ratio in the repeat runs, not every such curve was filed as active; the % refers to the signal ratio;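 also: cells stimulated with agonist L165041 at 300 nM final during compound exposure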). To be noted: HEK293H PPARd-UAS-bla, beta-lactamase FRET ratio, antagonist, 17 h; series mostly up to 62 µM. A digest of the protocol:
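Cells: HEK293H with a UAS-driven beta-lactamase reporter responsive to PPARd. Compounds were co-added with L165041 (300 nM, final) and incubated 17 h at 37 C before a 2 h room-temperature FRET substrate step and fluorescence reading.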

The nature of test [15]: qHTS assay to identify small molecule agonists of the farnesoid-X-receptor (FXR) signaling pathway - cell viability counter screen (AID 743218). Also: nearly all actives have a fitted effect of over 45% in size. The settings on record: FXR-bla HEK293T viability, CellTiter-Glo luminescence, 16 h; series mostly up to 62.6 µM. A digest of the protocol: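 Cells were seeded, left 5 h at 37 C and 5% CO2, then dosed with compound in DMSO for 16 h. After the beta-lactamase FRET read, CellTiter-Glo was added and luminescence measured 30 min later.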

Test [16] is described as follows: qHTS assay to identify small molecule antagonists of the farnesoid-X-receptor (FXR) signaling pathway - cell viability counter screen (AID 743221; active = well fitted cell-killing curve with a large enough effect in the repeat runs, not every such curve was filed as active; also: nearly all actives have a fitted effect of over 50% in size). To be noted: FXR-bla HEK293T viability, CellTiter-Glo luminescence, 16 h; series mostly up to 62.6 µM. In a few lines:
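GeneBLAzer FXR-UAS-bla HEK 293T cells, compound plus chenodeoxycholic acid (50 uM final), 16 h at 37 C. CellTiter-Glo added to the same wells after the beta-lactamase read; luminescence read after 30 min at room temperature as viability.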

Test [17] has as its target Bile acid receptor (Homo sapiens) (UniProt Q96RI1). The experiment in a line: qHTS assay to identify small molecule antagonists of the farnesoid-X-receptor (FXR) signaling pathway (AID 743217; active = well fitted inhibition curve with a large enough effect in the signal ratio in the repeat runs, not every such curve was filed as active; the % refers to the signal ratio). To be noted: HEK293T FXR-UAS-bla, beta-lactamase ratio, CDCA-stimulated, 16 h; series mostly up to 62.6 µM. In a few lines: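 Cells carrying a UAS-driven beta-lactamase reporter (GeneBLAzer FXR-UAS-bla HEK 293T) were plated and rested 5 h at 37 °C. Compounds in DMSO were added alongside chenodeoxycholic acid agonist at 50 uM final and left 16 h at 37 °C before FRET substrate readout.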

The target is the same in test [18]. The experiment in a line: qHTS assay to identify small molecule agonists of the farnesoid-X-receptor (FXR) signaling pathway (AID 743220; active = well fitted activation curve with a large enough effect in the signal ratio in the repeat runs, not every such curve was filed as active; the % refers to the signal ratio; also: potency is read from the fitted curve at half-maximal effect). To be noted: HEK293T FXR-UAS-bla, beta-lactamase FRET ratio, 16 h; series mostly up to 62.6 µM. A digest of the protocol:
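FXR-UAS-bla HEK 293T cells carrying a UAS-driven beta-lactamase reporter were plated for 5 h at 37C/5% CO2, then exposed to DMSO-dissolved Tox21 10K compounds for 16 h at 37C. A LiveBLAzer B/G FRET substrate was loaded for 2 h at room temperature before fluorescence reading.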

Test [19] concerns the target Vitamin D3 receptor (Homo sapiens) (UniProt P11473). Briefly: qHTS assay to identify small molecule agonists of the vitamin D receptor (VDR) signaling pathway (AID 743222; calls by dose curve). To be noted: HEK293T VDR-UAS-bla, beta-lactamase FRET ratio, 16 h; series mostly up to 63.5 µM. A digest of the protocol: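 Cells carrying a VDR-driven beta-lactamase reporter are seeded at 2,000 per well and rested 4 h. Compounds in DMSO are added for 16 h at 37C, and FRET substrate fluorescence is measured after 2 h at room temperature.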

Test [20] has the same target. Briefly: qHTS assay to identify small molecule antagonists of the vitamin D receptor (VDR) signaling pathway (AID 743223; active = well fitted inhibition curve with a large enough effect in the signal ratio in the repeat runs, not every such curve was filed as active; the % refers to the signal ratio). The settings on record: VDR-UAS-bla HEK293T, beta-lactamase FRET ratio, 16 h; series mostly up to 61 µM. In a few lines:
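VDR-bla cells were treated with compound plus 3 nM final 1alpha,25-dihydroxyvitamin D3 for 16 h at 37C. Beta-lactamase reporter read by B/G FRET substrate fluorescence after 2 h at room temperature. qHTS format.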

Records with an inconclusive call do not appear. Active and inactive are the calls of the source. Unless noted, calls follow the shape of the dose curve; as a rule, active = well fitted curve in the direction sought with a large enough effect in the repeat runs; inconclusive = weak or mixed curves; inactive = no such curve, though single readings can be large; an effect the other way counts as inactive or inconclusive.

Chain of Peroxisome proliferator-activated receptor delta (Homo sapiens) (Q03181 whole entry, looked up): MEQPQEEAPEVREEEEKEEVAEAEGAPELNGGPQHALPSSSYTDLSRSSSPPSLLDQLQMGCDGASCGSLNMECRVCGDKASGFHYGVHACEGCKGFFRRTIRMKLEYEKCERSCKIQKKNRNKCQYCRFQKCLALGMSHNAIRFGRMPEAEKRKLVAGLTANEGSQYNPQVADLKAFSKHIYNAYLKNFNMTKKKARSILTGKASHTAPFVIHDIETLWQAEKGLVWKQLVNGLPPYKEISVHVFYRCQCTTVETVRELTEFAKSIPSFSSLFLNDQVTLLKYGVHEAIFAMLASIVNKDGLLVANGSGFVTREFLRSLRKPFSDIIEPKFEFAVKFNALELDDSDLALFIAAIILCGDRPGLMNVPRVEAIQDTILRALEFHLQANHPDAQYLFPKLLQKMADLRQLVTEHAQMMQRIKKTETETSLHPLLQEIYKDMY
Chain of Aryl hydrocarbon receptor (Homo sapiens) (P35869 whole entry, looked up): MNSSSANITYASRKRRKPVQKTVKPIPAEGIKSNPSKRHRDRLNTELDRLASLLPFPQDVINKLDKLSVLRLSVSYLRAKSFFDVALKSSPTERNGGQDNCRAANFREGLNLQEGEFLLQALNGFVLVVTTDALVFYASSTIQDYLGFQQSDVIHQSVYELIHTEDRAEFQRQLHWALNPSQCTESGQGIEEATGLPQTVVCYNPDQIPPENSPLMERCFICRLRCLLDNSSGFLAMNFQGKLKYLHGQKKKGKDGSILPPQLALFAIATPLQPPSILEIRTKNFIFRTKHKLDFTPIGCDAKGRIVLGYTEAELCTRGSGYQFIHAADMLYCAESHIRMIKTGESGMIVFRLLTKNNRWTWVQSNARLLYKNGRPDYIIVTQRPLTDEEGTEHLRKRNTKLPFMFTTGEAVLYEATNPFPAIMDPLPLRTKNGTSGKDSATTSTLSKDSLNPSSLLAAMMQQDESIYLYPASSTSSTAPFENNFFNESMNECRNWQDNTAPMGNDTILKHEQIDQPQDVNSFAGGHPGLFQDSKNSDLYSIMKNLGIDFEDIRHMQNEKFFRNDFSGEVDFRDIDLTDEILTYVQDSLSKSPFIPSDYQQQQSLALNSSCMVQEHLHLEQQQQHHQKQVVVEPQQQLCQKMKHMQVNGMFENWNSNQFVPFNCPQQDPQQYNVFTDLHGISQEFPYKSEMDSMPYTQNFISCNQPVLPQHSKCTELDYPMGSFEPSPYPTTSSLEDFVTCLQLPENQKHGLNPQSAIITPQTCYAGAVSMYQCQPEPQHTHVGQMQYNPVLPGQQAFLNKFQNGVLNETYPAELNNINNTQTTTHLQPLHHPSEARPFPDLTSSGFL
Chain of Vitamin D3 receptor (Homo sapiens) (P11473 whole entry, looked up): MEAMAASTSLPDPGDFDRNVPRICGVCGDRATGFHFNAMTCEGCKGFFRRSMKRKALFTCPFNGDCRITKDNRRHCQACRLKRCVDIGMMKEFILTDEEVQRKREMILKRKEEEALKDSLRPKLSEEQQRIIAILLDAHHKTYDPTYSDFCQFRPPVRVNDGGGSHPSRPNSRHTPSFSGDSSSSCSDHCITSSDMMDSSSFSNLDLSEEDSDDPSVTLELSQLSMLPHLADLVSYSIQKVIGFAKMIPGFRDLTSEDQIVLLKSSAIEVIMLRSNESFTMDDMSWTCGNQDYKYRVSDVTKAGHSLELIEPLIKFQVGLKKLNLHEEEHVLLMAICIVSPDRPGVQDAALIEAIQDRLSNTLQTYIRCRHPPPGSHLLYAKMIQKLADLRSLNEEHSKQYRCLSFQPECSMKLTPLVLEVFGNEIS
Chain of Peroxisome proliferator-activated receptor gamma (Homo sapiens) (P37231 whole entry, looked up): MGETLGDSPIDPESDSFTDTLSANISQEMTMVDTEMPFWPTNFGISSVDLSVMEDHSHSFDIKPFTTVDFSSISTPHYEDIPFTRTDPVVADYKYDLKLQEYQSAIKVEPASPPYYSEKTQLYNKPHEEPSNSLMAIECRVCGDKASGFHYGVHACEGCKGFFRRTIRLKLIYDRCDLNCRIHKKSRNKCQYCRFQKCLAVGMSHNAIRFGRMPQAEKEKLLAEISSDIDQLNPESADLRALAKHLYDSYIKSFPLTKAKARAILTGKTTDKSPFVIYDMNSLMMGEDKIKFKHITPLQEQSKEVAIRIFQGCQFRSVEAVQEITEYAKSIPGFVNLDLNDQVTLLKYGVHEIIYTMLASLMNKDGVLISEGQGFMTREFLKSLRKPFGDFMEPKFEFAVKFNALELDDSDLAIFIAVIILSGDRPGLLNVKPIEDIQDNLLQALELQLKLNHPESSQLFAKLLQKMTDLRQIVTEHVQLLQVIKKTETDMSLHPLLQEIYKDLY
Chain of Bile acid receptor (Homo sapiens) (Q96RI1 whole entry, looked up): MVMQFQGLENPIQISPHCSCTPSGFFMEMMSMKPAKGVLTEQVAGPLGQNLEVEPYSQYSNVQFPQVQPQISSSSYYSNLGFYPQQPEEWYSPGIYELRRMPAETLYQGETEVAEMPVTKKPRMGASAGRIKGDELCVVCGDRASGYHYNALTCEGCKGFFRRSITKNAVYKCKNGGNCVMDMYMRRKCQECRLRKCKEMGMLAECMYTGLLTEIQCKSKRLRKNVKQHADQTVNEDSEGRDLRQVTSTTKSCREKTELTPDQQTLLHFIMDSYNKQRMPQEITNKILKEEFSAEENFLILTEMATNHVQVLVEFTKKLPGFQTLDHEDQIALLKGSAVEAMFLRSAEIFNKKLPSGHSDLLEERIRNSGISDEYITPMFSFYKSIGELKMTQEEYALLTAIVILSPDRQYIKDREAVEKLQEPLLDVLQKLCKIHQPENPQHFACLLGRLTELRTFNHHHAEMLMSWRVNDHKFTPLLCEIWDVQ

For the molecule `Cc1c(N)cccc1[N+](=O)[O-]`, the Potency entry in test [1], in test [2], in test [3], in [4], in test [5] and in test [6] was “inactive” each time. Also, the Potency entry in [7], in [8], in test [9], in [10], in test [11] and in [12] was “inactive” throughout. Moreover, the Potency result in test [13], in [14], in test [15] and in test [16] was “inactive” throughout.
In the case of `C=C(C)C(=O)OCC`, the Potency result in test [1], in test [2], in test [3], in test [4], in test [5] and in test [6] was “inactive” in each case. Moreover, the Potency entry in test [7], in test [8], in test [9], in test [10], in test [11] and in test [12] was “inactive” each time. The Potency entry in [14], in test [17], in test [15], in [18], in [16] and in [19] was “inactive” in each case. Further, the outcome in test [20] was inactive.
On to `CCO[Si](CCCCl)(OCC)OCC`, for which the Potency entry in [1], in test [2], in [3], in test [4], in [5] and in [6] was “inactive” throughout. Further, the Potency entry in test [7], in [8], in [9], in [10], in test [12] and in test [13] was “inactive” each time. Moreover, the Potency result in test [14], in test [15] and in [16] was “inactive” throughout. The result in [20] was inactive.
Turning to `C[C@H](CCC(=O)O)[C@H]1CC[C@H]2[C@@H]3CC[C@@H]4C[C@H](O)CC[C@]4(C)[C@H]3C[C@H](O)[C@]12C`, the Potency result in [1], in [2], in test [3], in test [4], in test [5] and in [8] was “inactive” throughout. The Potency entry in test [10] is “inactive”. For the same molecule, the Potency in [18] is 49.1 µM (active).

These data come from PubChem BioAssay (Tox21).
